The supplement of paper PMC8728848
This is one part of a sample in which the strongest signals are shown more often than they occur.

Legend:
Experiment in all cases: glycan array binding signal (z-score within array); higher = stronger binding
Details in all cases: glycan notation: IUPAC condensed, linker removed
GlcA(b1-6)Gal = target: GlcA(b1-6)Gal
Outline: (§1)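 The binding signal is a Z-score computed within each array. Data were drawn from 3228 arrays in the Consortium for Functional Glycomics database, restricted to those with a known protein sequence. Scores were averaged over arrays of the same protein sequence at different concentrations or buffers, and over linkers, and negative values can be taken as non-binding.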

[1] = target: GlcNAc(a1-4)Gal(b1-4)GlcNAc(b1-3)Gal(b1-4)GlcNAc
Outline: as §1

[2] = target: GlcNAc(b1-2)[GlcNAc(b1-4)]Man(a1-3)[GlcNAc(b1-4)][GlcNAc(b1-2)Man(a1-6)]Man(b1-4)GlcNAc(b1-4)GlcNAc
Outline: as §1

[3] = target: GlcNAc(b1-2)[GlcNAc(b1-6)]Man(a1-6)[GlcNAc(b1-4)][GlcNAc(b1-2)Man(a1-3)]Man(b1-4)GlcNAc(b1-4)GlcNAc
Outline: as §1

[4] = target: GlcNAc(b1-3)Gal(b1-3)GalNAc
Outline: as §1

[5] = target: GlcNAc(b1-3)Gal(b1-4)GlcNAc(b1-2)Man(a1-3)[GlcNAc(b1-3)Gal(b1-4)GlcNAc(b1-2)Man(a1-6)]Man(b1-4)GlcNAc(b1-4)GlcNAc
Outline: as §1

[6] = target: GlcNAc(b1-4)Gal(b1-4)GlcNAc
Outline: as §1

GlcNAc(b1-6)GalNAc = target: GlcNAc(b1-6)GalNAc
Outline: as §1

Kdn(a2-3)Gal(b1-4)GlcNAc = target: Kdn(a2-3)Gal(b1-4)GlcNAc
Outline: as §1

[7] = target: Man(a1-2)Man(a1-6)[Man(a1-3)]Man(a1-6)[Man(a1-2)Man(a1-2)Man(a1-3)]Man
Outline: as §1

[8] = target: Man(a1-3)[Man(a1-6)]Man(a1-6)[Man(a1-2)Man(a1-3)]Man(b1-4)GlcNAc(b1-4)GlcNAc
Outline: as §1

[9] = target: Neu5Ac(a2-3)Gal(b1-3)GlcNAc
Outline: as §1

[10] = target: Neu5Ac(a2-3)Gal(b1-3)[Fuc(a1-4)]GlcNAc
Outline: as §1

[11] = target: Neu5Ac(a2-3)Gal(b1-4)GlcNAc(b1-2)Man
Outline: as §1

[12] = target: Neu5Ac(a2-3)Gal(b1-4)GlcNAc(b1-2)[Neu5Ac(a2-3)Gal(b1-4)GlcNAc(b1-6)]Man(a1-6)[Neu5Ac(a2-3)Gal(b1-4)GlcNAc(b1-2)Man(a1-3)]Man(b1-4)GlcNAc(b1-4)GlcNAc
Outline: as §1

[13] = target: Neu5Ac(a2-3)Gal(b1-4)GlcNAc(b1-3)Gal(b1-4)GlcNAc(b1-3)Gal(b1-4)GlcNAc
Outline: as §1

[14] = target: Neu5Ac(a2-3)Gal(b1-4)[Fuc(a1-3)]GlcNAc(b1-6)[Neu5Ac(a2-3)Gal(b1-3)]GalNAc
Outline: as §1

Neu5Ac(a2-6)Gal(b1-4)Glc = target: Neu5Ac(a2-6)Gal(b1-4)Glc
Outline: as §1

[15] = target: Neu5Ac(a2-6)Gal(b1-4)GlcNAc(b1-2)Man(a1-3)Man(b1-4)GlcNAc(b1-4)GlcNAc
Outline: as §1

[16] = target: Neu5Ac(a2-6)Gal(b1-4)GlcNAc(b1-2)[Neu5Ac(a2-6)Gal(b1-4)GlcNAc(b1-6)]Man(a1-6)[Neu5Ac(a2-6)Gal(b1-4)GlcNAc(b1-2)Man(a1-3)][GlcNAc(b1-4)]Man(b1-4)GlcNAc(b1-4)GlcNAc
Outline: as §1

[17] = target: Neu5Ac(a2-8)Neu5Ac(a2-3)Gal(b1-3)GalNAc(b1-4)[Neu5Ac(a2-8)Neu5Ac(a2-3)]Gal(b1-4)Glc
Outline: as §1

[18] = target: Neu5Ac(a2-8)Neu5Ac(a2-8)Neu5Ac(a2-3)[Gal(b1-3)GalNAc(b1-4)]Gal(b1-4)Glc
Outline: as §1

[19] = target: Neu5Ac(a2-8)Neu5Ac(a2-8)Neu5Ac(a2-8)Neu5Ac(a2-3)[GalNAc(b1-4)]Gal(b1-4)Glc
Outline: as §1

[20] = target: Neu5Gc(a2-3)Gal(b1-4)[Fuc(a1-3)]GlcNAc
Outline: as §1

B1: Gs78B-bfa-542-29-542 (Bacteroides fragilis) (protein)
chain: SEDINRNPLLPTKEDEKMDGVIYGAYLPNLEKSVIPIGTASESTEPVNRYQIGVNLAGDAWAGYMSPRDNKFNGSKNFTNYFMYENWVNYVYSFMVTDVYSPWMQIKRISQDEGTRNDEIYALAQIIKIAALHRTTDMFGPIPYSQVGKGSFKVAYDSQESVYRSFLKELEEAVQTLDDYSNKSKEVLPAFDIVYNGDVNKWMRFANSLMLRLAIRVRFADAGLAKEYAEKAVKHPAGLINSKELAAQMGKGAGLQMKNPLKVINEEYNDTRMGATIYSYLAGYNDARAAVYFVKNNGFKAVRCGIAKSGDAYNGFTRPNVHEDDPLYWMKASEVCFLKAEGALAGFDMGGSAGDFYNAGIRMSFSENGLDNSSAETYLKDSTRKPANYTDTSNGELSANAPSSITIRWENGATEEEKLERIITQKYLAIFPNGQEAWTEWRRTGYPRQIVVAENKTNSAVLIGNGYDLGGVRRLPYPRTEYEQNGENLHNAISQYLGGVDNAATKVWWDKKSK
glycan array binding signal (z-score) (GlcA(b1-6)Gal): 2.77 | glycan array binding signal (z-score) [1]: -0.691 | glycan array binding signal (z-score) [2]: -0.838 | glycan array binding signal (z-score) [3]: -0.844 | glycan array binding signal (z-score) [4]: -0.48 | glycan array binding signal (z-score) [5]: -0.439 | glycan array binding signal (z-score) [6]: -0.828 | glycan array binding signal (z-score) (GlcNAc(b1-6)GalNAc): -0.233 | glycan array binding signal (z-score) (Kdn(a2-3)Gal(b1-4)GlcNAc): 2.84 | glycan array binding signal (z-score) [7]: -0.844 | glycan array binding signal (z-score) [8]: 3.49 | glycan array binding signal (z-score) [9]: -0.067 | glycan array binding signal (z-score) [10]: -0.793 | glycan array binding signal (z-score) [11]: 2.92 | glycan array binding signal (z-score) [12]: 0.079 | glycan array binding signal (z-score) [13]: -0.832 | glycan array binding signal (z-score) [14]: 5.64 | glycan array binding signal (z-score) (Neu5Ac(a2-6)Gal(b1-4)Glc): -0.346 | glycan array binding signal (z-score) [15]: 1.48 | glycan array binding signal (z-score) [16]: -0.454 | glycan array binding signal (z-score) [17]: 0.648 | glycan array binding signal (z-score) [18]: -0.843 | glycan array binding signal (z-score) [19]: 1.92 | glycan array binding signal (z-score) [20]: 0.283
